# In PubChem BioAssay:
# Activity calls are given as the source filed them.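 Rule for the calls, unless noted: active = visually confirmed hit in the image check and inhibition above 20%; inconclusive = visually confirmed hit but inhibition not above 20%; inactive = no visual hit in the image check.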
# Columns and labels:
# [1] = inhibitors of TNFa-induced NFkB p65 translocation, primary screen, imaging, HUVEC, MLSMR starter and 10KST1 sets (AID 438;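 active = inhibition above 20% together with a positive visual image hit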;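 note: compound added about 3h40 before a 20 min TNFalpha stimulation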;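 for inhibition: signal is the nuclear over cytoplasmic p65 intensity ratio per well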); details: HUVEC TNFa-induced p65 nuclear translocation; cell count: measured here: nuclei count (cytotoxicity indicator), at 2.08 µM; inhibition: at 2 µM, stronger effect = higher value, 0% TNFa-plus-vehicle, 100% no-TNFa wells
# [2] = reduction of polyQ htt aggregates in cells – imaging, exon1htt(103Q)mCFP cells, high-content imaging, primary screen (AID 483;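 active = visual image review flags a hit and inhibition of aggregation exceeds 20%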;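 note: compound exposure lasted 3 days before fixation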;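 for nuclei count: percent of the per-plate median nuclei count of sample wells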); details: exon1htt(103Q)mCFP cell line, aggregate imaging, at 2 µM; inhibition of aggregation: stronger effect = higher value; nuclei count: measured here: cell count, toxicity
# [3] = endothelial E-selectin expression blockers – imaging, HUVEC, immunofluorescence, MLSMR starter and 10KST1 sets, primary screen (AID 487); details: HUVEC TNFalpha-induced E-selectin immunofluorescence imaging, at 2 µM; inhibition: stronger effect = higher value; nuclei count: measured here: cell number, toxicity;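 for inhibition: signal is fraction of cell area covered by stained E-selectin grains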;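 for nuclei count: 100% = median nuclei count of all wells on the same plate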
# [4] = molecular target: Voltage-gated potassium channel subunit beta-2 (Rattus norvegicus) (UniProt P62483); experiment: inhibitors of rat Kvbeta2 reductase activity – biochemical, NADPH fluorescence, primary screen (AID 622;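 active = fluorescence slope higher than the sample average by over 3 SD, cut at about -0.22 in these data, passing the limit was not always enough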;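 note: slope of raw intensity against log time taken from 70 to 1610 s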); details: recombinant KvBeta, 4-cyanobenzaldehyde reduction, at 10 µM, stronger effect = higher value
# [5] = molecular target: Voltage-gated potassium channel subunit beta-2 (Rattus norvegicus) (UniProt P62483); experiment: enhancers of rat Kvbeta2 NADPH turnover – biochemical, NADPH fluorescence, primary screen (AID 623;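 active = NADPH fluorescence slope more negative than the mean of all samples by about 3 SD, 99.7% confidence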;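 note: fluorescence intensity change per second fitted from 20 to 320 s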); details: Recombinant KvBeta, NADPH fluorescence decrease slope, 10 min; at 10 µM; stronger effect = lower value
# [6] = molecular target: Alpha-2C adrenergic receptor (Homo sapiens) (UniProt P18825); experiment: compounds altering alpha2C-coupled GIRK flux – cell-based, HEK293 alpha2C/GIRK1/2, thallium flux, primary screen (AID 624;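 active = fluorescence slope after compound addition differing from the mean of all screened samples at 99.7% confidence, in either direction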;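 note: slope of fluorescence ratio to pre-addition baseline per second over 15 to 24 s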); details: thallium flux BTC fluorescence, at 10 µM, actives lie on both sides
# [7] = blockers of RIG-like receptor reporter activation – cell-based, Sendai virus stimulus, luciferase, 10K MLSCN set, TLR/RLR signaling modifier project, primary screen (AID 602276;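 active = inhibition at or above 50% at 10 µM; inactive = inhibition below 50%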;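 note: firefly luciferase from ISG56 promoter only with Renilla not read in this screen; 0% = Sendai virus plus DMSO and 100% = medium plus DMSO without virus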); details: HEK293 RL24 IRF3 luciferase reporter, at 10 µM, stronger effect = higher value
# [8] = TLR3 IRF3 reporter activation blockers – cell-based, poly I:C stimulus, luciferase, 10K MLSCN set, primary screen (AID 602277;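 active = inhibition of the reporter signal at or above 50%; inactive = inhibition below 50%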); details: HEK293-TLR3 RL24 IRF3 luciferase reporter, at 10 µM, stronger effect = higher value
# Sequence of Alpha-2C adrenergic receptor (Homo sapiens) (P18825 whole entry, looked up): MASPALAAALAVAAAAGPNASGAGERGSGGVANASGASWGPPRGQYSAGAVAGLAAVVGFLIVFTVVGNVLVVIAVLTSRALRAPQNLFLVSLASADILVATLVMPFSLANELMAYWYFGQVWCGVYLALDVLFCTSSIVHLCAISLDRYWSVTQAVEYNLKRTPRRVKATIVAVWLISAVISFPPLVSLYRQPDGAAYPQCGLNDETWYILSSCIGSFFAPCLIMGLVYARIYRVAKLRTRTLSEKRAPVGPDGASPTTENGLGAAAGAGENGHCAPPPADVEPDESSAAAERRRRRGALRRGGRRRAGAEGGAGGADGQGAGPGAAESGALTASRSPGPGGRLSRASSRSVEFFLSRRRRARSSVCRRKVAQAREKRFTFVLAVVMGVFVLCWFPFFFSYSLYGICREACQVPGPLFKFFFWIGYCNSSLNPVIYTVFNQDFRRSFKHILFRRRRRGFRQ
# Sequence of Voltage-gated potassium channel subunit beta-2 (Rattus norvegicus) (P62483 whole entry, looked up): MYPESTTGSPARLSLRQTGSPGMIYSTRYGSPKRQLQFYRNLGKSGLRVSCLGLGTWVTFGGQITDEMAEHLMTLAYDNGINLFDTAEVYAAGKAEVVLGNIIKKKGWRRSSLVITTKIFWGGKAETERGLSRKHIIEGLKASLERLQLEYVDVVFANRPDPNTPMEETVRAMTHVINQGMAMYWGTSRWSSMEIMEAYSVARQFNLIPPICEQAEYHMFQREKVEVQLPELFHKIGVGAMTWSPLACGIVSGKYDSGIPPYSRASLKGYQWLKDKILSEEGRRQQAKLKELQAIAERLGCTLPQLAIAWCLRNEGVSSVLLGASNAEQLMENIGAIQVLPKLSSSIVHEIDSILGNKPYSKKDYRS
SMILES,cell count [1],inhibition [1],inhibition of aggregation [2],nuclei count [2] [%],inhibition [3],nuclei count [3] [%],fluorescence slope [4],NADPH fluorescence slope [5],slope [6],inhibition [7],inhibition [8]
CCOC(=O)C1CCCn2c1nc1sc3c(c1c2=O)CCCC3 (centres undefined),457,3.7% (inactive),-6% (inactive),110,-114% (inactive),115,-0.435 (inactive),9.6e-06 (inactive),0.00445 (inactive),-24.3% (inactive),-20.3% (inactive)
CC1CN(CC(O)COc2ccccc2C(C)(C)C)CC(C)O1 (centres undefined),609,-29.6% (inactive),-10.6% (inactive),108,-32.5% (inactive),101,-0.509 (inactive),1.1e-05 (inactive),0.00559 (inactive),10.2% (inactive),23.2% (inactive)
c1ccc(N2CCN(Cc3cn4cccnc4n3)CC2)cc1,683,-18.4% (inactive),-18.4% (inactive),107,-36.1% (inactive),101,-0.494 (inactive),-4e-06 (inactive),0.00602 (inactive),8.99% (inactive),18.5% (inactive)
Cc1ccc2c(Cl)cc(Cl)c(OCc3c(C)noc3C)c2n1,731,-1.2% (inactive),-13.6% (inactive),97.3,-164% (inactive),142,-0.604 (inactive),2.6e-05 (inactive),0.00543 (inactive),-17% (inactive),-0.677% (inactive)
COc1nc(C)ccc1-c1noc(-c2ccncc2)n1,255,7% (inactive),-7.3% (inactive),36.4,-40% (inactive),130,-0.468 (inactive),-1.8e-06 (inactive),0.00545 (inactive),-26% (inactive),-82.9% (inactive)
CC1=C(C(=O)OCc2ccccc2)C(c2ccc(C)o2)C2=C(CCCC2=O)N1 (centres undefined),745,1.9% (inactive),14.6% (inactive),101,29.9% (inactive),97,-0.466 (inactive),-3.8e-05 (inactive),0.00603 (inactive),2.43% (inactive),15.6% (inactive)
Cc1ccc(-c2oc3ccccc3c(=O)c2O)cc1,559,-12% (inactive),-15.8% (inactive),15.8,2.6% (inactive),105,-0.0172 (active),-2.7e-06 (inactive),0.00718 (inactive),-10.6% (inactive),-26.8% (inactive)
CC(C)c1nnc(NC(=O)c2cnccn2)s1,425,-0.5% (inactive),-3.7% (inactive),103,-38.5% (inactive),105,-0.479 (inactive),-4.7e-05 (inactive),0.00644 (inactive),-7.98% (inactive),-13.6% (inactive)
CCOc1ccc(NC(=O)CSc2nccn2C)cc1,309,15.3% (inactive),3.1% (inactive),106,-28.1% (inactive),114,-0.28 (inactive),1e-05 (inactive),0.00367 (inactive),-18.3% (inactive),-80.7% (inactive)
CCOc1ccc(CN2C(=O)c3ccccc3C2C(=O)NCc2cccnc2)cc1 (centres undefined),500,-1.1% (inactive),-9.9% (inactive),110,-52.5% (inactive),94.3,-0.599 (inactive),-1.6e-05 (inactive),0.00638 (inactive),8.35% (inactive),16.9% (inactive)
CCCCOc1ccc(C(=O)N2CCC(C)CC2)cc1,323,7.9% (inactive),-8.4% (inactive),99.9,-13.8% (inactive),87,-0.434 (inactive),-5.1e-05 (inactive),0.00442 (inactive),-4.61% (inactive),-21% (inactive)
COc1cc(CN2CCN(C(=O)CC(C)C)CC2)cc(OC)c1O,642,-11% (inactive),-4.6% (inactive),99.7,-52.5% (inactive),90.3,-0.583 (inactive),-2.8e-05 (inactive),0.00548 (inactive),5.89% (inactive),16% (inactive)
COc1ccccc1NC(=O)Cc1noc(CSc2cc(C)c3ccccc3n2)n1,572,-12.8% (inactive),25.7% (inactive),81.6,-160% (inactive),95.9,-0.337 (inactive),-5.3e-05 (inactive),0.00168 (inactive),6.32% (inactive),-8.68% (inactive)
CC(C)CCNC(=O)C(c1cccs1)N(CC1CCCO1)C(=O)Cn1nnc2ccccc21 (centres undefined),642,8.8% (inactive),3.2% (inactive),85.4,-132% (inactive),97.1,-0.451 (inactive),-5.1e-05 (inactive),0.00299 (inactive),10.3% (inactive),35.6% (inactive)
